{"source": "ChEMBL document CHEMBL1961873", "about": "“Compounds: GSK PKIS; Assays: Nanosyn kinase panel” (2012)", "data": [{"target": "T1, Tyrosine-protein kinase receptor TYRO3 (Homo sapiens) (UniProt Q06418)", "T1 sequence (whole entry)": "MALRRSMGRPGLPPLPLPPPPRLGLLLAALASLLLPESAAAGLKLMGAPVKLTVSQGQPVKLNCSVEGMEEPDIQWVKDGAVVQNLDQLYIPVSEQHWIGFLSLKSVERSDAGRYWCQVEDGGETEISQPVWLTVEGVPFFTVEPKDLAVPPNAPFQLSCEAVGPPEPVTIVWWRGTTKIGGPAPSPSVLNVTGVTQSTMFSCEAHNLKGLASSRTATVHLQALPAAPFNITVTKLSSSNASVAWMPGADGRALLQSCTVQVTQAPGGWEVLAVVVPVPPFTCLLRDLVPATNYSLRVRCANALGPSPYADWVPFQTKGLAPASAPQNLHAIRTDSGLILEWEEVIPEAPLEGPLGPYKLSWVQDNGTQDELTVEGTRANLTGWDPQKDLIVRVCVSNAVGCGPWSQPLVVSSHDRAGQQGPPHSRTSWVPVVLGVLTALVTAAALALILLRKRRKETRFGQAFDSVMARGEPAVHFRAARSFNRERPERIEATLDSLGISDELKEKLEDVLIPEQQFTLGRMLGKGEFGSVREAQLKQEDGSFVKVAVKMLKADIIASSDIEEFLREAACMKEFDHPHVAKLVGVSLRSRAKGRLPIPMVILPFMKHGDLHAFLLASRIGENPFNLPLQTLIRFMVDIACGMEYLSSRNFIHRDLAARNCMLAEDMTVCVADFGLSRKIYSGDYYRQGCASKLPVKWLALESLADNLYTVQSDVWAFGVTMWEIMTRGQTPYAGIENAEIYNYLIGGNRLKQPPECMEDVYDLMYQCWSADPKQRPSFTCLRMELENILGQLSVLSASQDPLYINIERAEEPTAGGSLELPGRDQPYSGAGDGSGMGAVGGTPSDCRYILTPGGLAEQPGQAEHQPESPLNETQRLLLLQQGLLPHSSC", "conditions": "at 0.1 µM", "units": {"inhibition": "%"}, "values": [{"smiles": "Fc1ccc(-c2nn3ccccc3c2-c2ccncc2)cc1", "inhibition": 0.22}, {"smiles": "NS(=O)(=O)c1ccc(N/N=C2\\C(=O)Nc3ccc4ncccc4c32)cc1", "inhibition": 7.02}, {"smiles": "CCc1nn2ncccc2c1-c1ccnc(NC2CC2)n1", "inhibition": -0.14}, {"smiles": "O=C(Nc1n[nH]c2cc(-c3ccc(F)cc3)ccc12)C1CC1", "inhibition": 4}, {"smiles": "CCCN1CCC(c2ccc(Nc3nc(Nc4cc(F)ccc4C(N)=O)c4cc[nH]c4n3)c(OC)c2)CC1", "inhibition": 3.47}, {"smiles": "CCCN(CCS(C)(=O)=O)Cc1ccc(-c2ccc3ncnc(Nc4ccc(OCc5cccc(F)c5)c(Cl)c4)c3c2)o1", "inhibition": 2.08}, {"smiles": "CCn1cc(-c2ccnc3[nH]ccc23)c(-c2cccc(NC(=O)Nc3ccc(OCc4ccccc4)cc3)c2)n1", "inhibition": 0.03}, {"smiles": "CC(C)COC(=O)c1ccc2c(c1)/C(=C/Nc1ccc(S(N)(=O)=O)cc1)C(=O)N2", "inhibition": 0.69}, {"smiles": "NS(=O)(=O)c1ccc(Nc2ncc(-c3ccccc3)o2)cc1", "inhibition": 3.59}, {"smiles": "Cc1ccc(O)cc1Nc1ccnc2cc(-c3ccccn3)ccc12", "inhibition": 4.12}, {"smiles": "COc1cc2ncn(-c3cc(OCc4ccccc4C(F)(F)F)c(C(=O)N(C)C)s3)c2cc1OC", "inhibition": 0.67}, {"smiles": "COc1ccc(-c2nn3ncccc3c2-c2ccnc(Nc3ccc4c(c3)OCCO4)n2)cc1", "inhibition": -0.58}, {"smiles": "COc1cccc(-n2ncc3c(N/N=C/c4ccc(F)cc4)ncnc32)c1", "inhibition": 5}, {"smiles": "COc1cc(Nc2nccc(Nc3ccc4c(C)n[nH]c4c3)n2)cc(OC)c1OC", "inhibition": 5.01}, {"smiles": "COc1ccc(-c2cc3c(N)ncnc3o2)cc1", "inhibition": -0.51}, {"smiles": "Nc1ncc(-c2cccc(S(N)(=O)=O)c2)c2scc(-c3ccc(F)c(Cl)c3)c12", "inhibition": 4.05}, {"smiles": "COC(=O)c1sc(-n2cnc3cc(OC)c(OC)cc32)cc1OCc1ccccc1C(F)(F)F", "inhibition": 2.58}, {"smiles": "Clc1ccc(-c2nn3ncccc3c2-c2ccnc(Nc3ccccc3)n2)cc1", "inhibition": 1.14}, {"smiles": "CC(=O)NCc1cccc(C#Cc2cncnc2Nc2ccc(OCc3cccc(F)c3)c(Cl)c2)c1", "inhibition": 1.2}, {"smiles": "COc1cc2c(cc1Nc1nc(Nc3ccsc3C(N)=O)c3cc[nH]c3n1)N(C(=O)CN(C)C)CCC2(C)C", "inhibition": 3.88}, {"smiles": "Cc1cccc(Nc2ncc(-c3ccccc3)o2)c1", "inhibition": 1.56}, {"smiles": "CCn1c(-c2nonc2N)nc2cnc(Oc3cccc(NC(=O)c4ccc(N(C)C)cc4)c3)cc21", "inhibition": 0.1}, {"smiles": "COc1ccc(-c2oc3ncnc(N)c3c2-c2ccc(NC(=O)Nc3cc(C(F)(F)F)ccc3F)cc2)cc1", "inhibition": 8.25}, {"smiles": "COc1cc(/C=N/Nc2ncnc3[nH]ncc23)ccc1O", "inhibition": 4.61}, {"smiles": "Fc1cccc(COc2ccc(Nc3ncnc4sc(-c5ccco5)cc34)cc2Cl)c1", "inhibition": 5.86}, {"smiles": "CN1CCC(n2cnc(-c3ccc(F)cc3)c2-c2ccnc(Nc3ccccc3)n2)CC1", "inhibition": 2.41}, {"smiles": "CNC(=O)c1cccc(C#Cc2cncnc2Nc2ccc(OCc3cccc(F)c3)c(Cl)c2)c1", "inhibition": 3.38}, {"smiles": "CCOc1ccc2c(-c3ccnc(Nc4cccc(C(F)(F)F)c4)n3)cnn2n1", "inhibition": 0.79}, {"smiles": "CCN1CCC(CC(=O)Nc2n[nH]c3nnc(-c4cccc(F)c4F)cc23)CC1", "inhibition": 1.36}, {"smiles": "FC(F)(F)c1cccc(-c2nn3ncccc3c2-c2ccnc(Nc3ccc4c(c3)OCCO4)n2)c1", "inhibition": 4.46}, {"smiles": "CN(C)CCOc1ccc(-c2nc(-c3ccncc3)c(-c3ccc4c(c3)CC/C4=N\\O)[nH]2)cc1", "inhibition": 3.44}, {"smiles": "Cc1cccc2c1NC(=O)/C2=N\\Nc1ccc(S(N)(=O)=O)cc1", "inhibition": 3.05}, {"smiles": "COc1cccc(-c2c[nH]c3c(N/N=C/c4ccncc4)ncnc23)c1", "inhibition": 7.3}, {"smiles": "COc1ccc(-c2cc(-c3c[nH]nc3-c3ccccn3)ccn2)cc1", "inhibition": 2.81}]}, {"target": "T1, Tyrosine-protein kinase receptor TYRO3 (Homo sapiens)", "conditions": "at 1 µM", "units": {"inhibition": "%"}, "values": [{"smiles": "Fc1ccc(-c2nn3ccccc3c2-c2ccncc2)cc1", "inhibition": 1.25}, {"smiles": "NS(=O)(=O)c1ccc(N/N=C2\\C(=O)Nc3ccc4ncccc4c32)cc1", "inhibition": 41.9}, {"smiles": "CCc1nn2ncccc2c1-c1ccnc(NC2CC2)n1", "inhibition": 3.06}, {"smiles": "O=C(Nc1n[nH]c2cc(-c3ccc(F)cc3)ccc12)C1CC1", "inhibition": 13.5}, {"smiles": "CCCN1CCC(c2ccc(Nc3nc(Nc4cc(F)ccc4C(N)=O)c4cc[nH]c4n3)c(OC)c2)CC1", "inhibition": 18.4}, {"smiles": "CCCN(CCS(C)(=O)=O)Cc1ccc(-c2ccc3ncnc(Nc4ccc(OCc5cccc(F)c5)c(Cl)c4)c3c2)o1", "inhibition": 1.99}, {"smiles": "CCn1cc(-c2ccnc3[nH]ccc23)c(-c2cccc(NC(=O)Nc3ccc(OCc4ccccc4)cc3)c2)n1", "inhibition": 1.53}, {"smiles": "CC(C)COC(=O)c1ccc2c(c1)/C(=C/Nc1ccc(S(N)(=O)=O)cc1)C(=O)N2", "inhibition": 17}, {"smiles": "NS(=O)(=O)c1ccc(Nc2ncc(-c3ccccc3)o2)cc1", "inhibition": 4.49}, {"smiles": "Cc1ccc(O)cc1Nc1ccnc2cc(-c3ccccn3)ccc12", "inhibition": 13.9}, {"smiles": "COc1cc2ncn(-c3cc(OCc4ccccc4C(F)(F)F)c(C(=O)N(C)C)s3)c2cc1OC", "inhibition": 2}, {"smiles": "COc1ccc(-c2nn3ncccc3c2-c2ccnc(Nc3ccc4c(c3)OCCO4)n2)cc1", "inhibition": 9.92}, {"smiles": "COc1cccc(-n2ncc3c(N/N=C/c4ccc(F)cc4)ncnc32)c1", "inhibition": 9.33}, {"smiles": "COc1cc(Nc2nccc(Nc3ccc4c(C)n[nH]c4c3)n2)cc(OC)c1OC", "inhibition": 27.9}, {"smiles": "COc1ccc(-c2cc3c(N)ncnc3o2)cc1", "inhibition": 2.56}, {"smiles": "Nc1ncc(-c2cccc(S(N)(=O)=O)c2)c2scc(-c3ccc(F)c(Cl)c3)c12", "inhibition": 25.1}, {"smiles": "COC(=O)c1sc(-n2cnc3cc(OC)c(OC)cc32)cc1OCc1ccccc1C(F)(F)F", "inhibition": 2.68}, {"smiles": "Clc1ccc(-c2nn3ncccc3c2-c2ccnc(Nc3ccccc3)n2)cc1", "inhibition": 5.63}, {"smiles": "CC(=O)NCc1cccc(C#Cc2cncnc2Nc2ccc(OCc3cccc(F)c3)c(Cl)c2)c1", "inhibition": 0.4}, {"smiles": "COc1cc2c(cc1Nc1nc(Nc3ccsc3C(N)=O)c3cc[nH]c3n1)N(C(=O)CN(C)C)CCC2(C)C", "inhibition": 18.6}, {"smiles": "Cc1cccc(Nc2ncc(-c3ccccc3)o2)c1", "inhibition": 4.61}, {"smiles": "CCn1c(-c2nonc2N)nc2cnc(Oc3cccc(NC(=O)c4ccc(N(C)C)cc4)c3)cc21", "inhibition": 0.87}, {"smiles": "COc1ccc(-c2oc3ncnc(N)c3c2-c2ccc(NC(=O)Nc3cc(C(F)(F)F)ccc3F)cc2)cc1", "inhibition": 49.4}, {"smiles": "COc1cc(/C=N/Nc2ncnc3[nH]ncc23)ccc1O", "inhibition": 26.6}, {"smiles": "Fc1cccc(COc2ccc(Nc3ncnc4sc(-c5ccco5)cc34)cc2Cl)c1", "inhibition": 1.85}, {"smiles": "CN1CCC(n2cnc(-c3ccc(F)cc3)c2-c2ccnc(Nc3ccccc3)n2)CC1", "inhibition": 2.25}, {"smiles": "CNC(=O)c1cccc(C#Cc2cncnc2Nc2ccc(OCc3cccc(F)c3)c(Cl)c2)c1", "inhibition": 1.74}, {"smiles": "CCOc1ccc2c(-c3ccnc(Nc4cccc(C(F)(F)F)c4)n3)cnn2n1", "inhibition": 2.7}, {"smiles": "CCN1CCC(CC(=O)Nc2n[nH]c3nnc(-c4cccc(F)c4F)cc23)CC1", "inhibition": 1.73}, {"smiles": "FC(F)(F)c1cccc(-c2nn3ncccc3c2-c2ccnc(Nc3ccc4c(c3)OCCO4)n2)c1", "inhibition": 22.9}, {"smiles": "CN(C)CCOc1ccc(-c2nc(-c3ccncc3)c(-c3ccc4c(c3)CC/C4=N\\O)[nH]2)cc1", "inhibition": 5.27}, {"smiles": "Cc1cccc2c1NC(=O)/C2=N\\Nc1ccc(S(N)(=O)=O)cc1", "inhibition": 1.39}, {"smiles": "COc1cccc(-c2c[nH]c3c(N/N=C/c4ccncc4)ncnc23)c1", "inhibition": 38}, {"smiles": "COc1ccc(-c2cc(-c3c[nH]nc3-c3ccccn3)ccn2)cc1", "inhibition": 4.46}]}]}
